What all share (details): mRNA level, 48 h; actives raise or lower the signal
Read-out in test [1]: Early growth response protein 1 (EGR1) transcription factor, EGR1 (gene 1958)
The test can be described thus: LTEA_HepaRG_EGR1: Life Technologies and Expression Analysis (LTEA) Assay for Early growth response protein 1 (EGR1) transcription factor using HepaRG (AID 2283490). The method, boiled down:
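Read-out is EGR1 mRNA level by qRT-PCR, normalized to three housekeeping genes and analysed for gain or loss of signal against 0.5% DMSO. Source cells: human HepaRG, treated 48 h at up to 100 uM in half-log dilutions.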

Read-out in test [2]: Ezrin (EZR), EZR (gene 7430)
As to the kind of experiment: LTEA_HepaRG_EZR: Life Technologies and Expression Analysis (LTEA) Assay for Ezrin (EZR) using HepaRG (AID 2283491). The method, boiled down: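 HepaRG, 48 h chemical exposure, 8-pt half-log series from 100 uM, 0.5% DMSO vehicle, duplicates. Read-out: EZR mRNA by TaqMan qRT-PCR (Fluidigm array), housekeeping-normalized; bidirectional curve fit vs DMSO baseline.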

Read-out in test [3]: Cytochrome P450 3A7 (Homo sapiens) (UniProt P24462)
The test can be described thus: LTEA_HepaRG_CYP3A7: Life Technologies and Expression Analysis (LTEA) Assay for CYP3A7 using HepaRG (AID 2283492). A digest of the protocol: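 Differentiated HepaRG cells in serum-free induction medium exposed 48 h in duplicate to 8-point half-log series from 100 uM top in 0.5% DMSO. CYP3A7 mRNA by qRT-PCR, normalized to ACTB/GAPDH/POLR2A, bidirectional fit versus DMSO.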

Read-out in a further test: CYP3A5 (gene 1577)
As to the kind of experiment: LTEA_HepaRG_CYP3A5: Life Technologies and Expression Analysis (LTEA) Assay for CYP3A5 using HepaRG (AID 2283493). A digest of the protocol:
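HepaRG plated 48 h, switched to serum-free induction medium, chemicals added 48 h (max 100 uM, half-log, 0.5% DMSO). RNA isolated; CYP3A5 by TaqMan qRT-PCR. Gain/loss vs DMSO.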

Read-out in test [4]: Fatty Acid-Binding Protein 1 (FABP1), FABP1 (gene 2168)
The test can be described thus: LTEA_HepaRG_FABP1: Life Technologies and Expression Analysis (LTEA) Assay for Fatty Acid-Binding Protein 1 (FABP1) using HepaRG (AID 2283494). The method, boiled down: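 HepaRG, 48 h post-plating switched to serum-free induction medium, then dosed 48 h (duplicate, 8 pts, ≤100 uM, 0.5% DMSO). RNA → Fluidigm TaqMan qRT-PCR, FABP1 normed to ACTB/GAPDH/POLR2A. Bidirectional curve fit vs DMSO.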

Read-out in test [5]: Cytochrome P450 4A22 (Homo sapiens) (UniProt Q5TCH4)
The test can be described thus: LTEA_HepaRG_CYP4A22: Life Technologies and Expression Analysis (LTEA) Assay for Cytochrome P450 4A22 (CYP4A22) using HepaRG (AID 2283495). The method, boiled down: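 Differentiated HepaRG cells in serum-free induction medium exposed 48 h in duplicate to eight half-log concentrations up to 100 uM in 0.5% DMSO. CYP4A22 mRNA quantified by TaqMan qRT-PCR, normalized to ACTB, GAPDH and POLR2A; bidirectional fit versus DMSO.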

Read-out in test [6]: Cytochrome P450 7A1 (Homo sapiens) (UniProt P22680)
The test can be described thus: LTEA_HepaRG_CYP7A1: Life Technologies and Expression Analysis (LTEA) Assay for Cytochrome P450 7A1 (CYP7A1) using HepaRG (AID 2283496). The method, boiled down: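 HepaRG cells plated 48 h, then switched to serum-free induction medium and exposed in duplicate for 48 h to 8-point half-log series from 100 uM in 0.5% DMSO. CYP7A1 mRNA by qRT-PCR (TaqMan), normalized to ACTB/GAPDH/POLR2A; bidirectional fit versus DMSO.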

Read-out in test [7]: Glutathione S-Transferase (GSTA2), GSTA2 (gene 2939)
The test can be described thus: LTEA_HepaRG_GSTA2: Life Technologies and Expression Analysis (LTEA) Assay for Glutathione S-Transferase (GSTA2) using HepaRG (AID 2283497). The method, boiled down:
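HepaRG, 48 h dosing, 8-pt half-log CRC from 100 uM, 0.5% DMSO vehicle, n=2; RNA → Fluidigm TaqMan qRT-PCR; GSTA2 vs ACTB/GAPDH/POLR2A; gain/loss fit vs DMSO.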

Read-out in test [8]: Glutamate-cysteine ligase catalytic (GCLC), GCLC (gene 2729)
As to the kind of experiment: LTEA_HepaRG_GCLC: Life Technologies and Expression Analysis (LTEA) Assay for Glutamate-cysteine ligase catalytic (GCLC) using HepaRG (AID 2283498). The method, boiled down: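 Read-out is GCLC transcript level by Fluidigm-based TaqMan qRT-PCR, normalized to three housekeeping genes and fitted in both directions relative to 0.5% DMSO. Human HepaRG cells received chemicals for 48 h, up to 100 uM.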

Read-out in test [9]: growth arrest and DNA damage 45 (GADD45G), GADD45G (gene 10912)
As to the kind of experiment: LTEA_HepaRG_GADD45G: Life Technologies and Expression Analysis (LTEA) Assay for growth arrest and DNA damage 45 (GADD45G) using HepaRG (AID 2283499). A digest of the protocol:
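Differentiated human HepaRG cells, 48 h post-plating, exposed 48 h in serum-free induction medium to 8 half-log concentrations (top 100 uM, 0.5% DMSO) in duplicate. GADD45G mRNA measured by Fluidigm TaqMan qRT-PCR, normalized to ACTB, GAPDH, POLR2A; bidirectional fit versus DMSO.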

Read-out in test [10]: Glutamate-cysteine ligase regulatory (GCLM), GCLM (gene 2730)
As to the kind of experiment: LTEA_HepaRG_GCLM: Life Technologies and Expression Analysis (LTEA) Assay for Glutamate-cysteine ligase regulatory (GCLM) using HepaRG (AID 2283500). A digest of the protocol: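 Cells were plated, cultured 48 h, switched to serum-free induction medium, then dosed in duplicate for 48 h at eight half-log concentrations up to 100 uM. RNA was then profiled by qRT-PCR; gain or loss versus DMSO was fitted.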

Read-out in test [11]: Glutathione S-transferase M3 (GSTM3), GSTM3 (gene 2947)
The test can be described thus: LTEA_HepaRG_GSTM3: Life Technologies and Expression Analysis (LTEA) Assay for Glutathione S-transferase M3 (GSTM3) using HepaRG (AID 2283501). The method, boiled down: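 Differentiated human HepaRG cells were exposed in duplicate for 48 h in serum-free induction medium, 8 points from 100 uM top in half-log steps, 0.5% DMSO. GSTM3 mRNA was measured by TaqMan qRT-PCR, normalized to ACTB, GAPDH and POLR2A; bidirectional fit versus DMSO.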

Read-out in test [12]: Heat shock 70 kDa protein 1 (HSPA1A), gene 3303
The test can be described thus: LTEA_HepaRG_HSPA1A: Life Technologies and Expression Analysis (LTEA) Assay for Heat shock 70 kDa protein 1 (HSPA1A) using HepaRG (AID 2283502). A digest of the protocol: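 Readout is HSPA1A transcript level by microfluidic qRT-PCR, normalized to three housekeeping genes and analysed for gain or loss of signal relative to 0.5% DMSO. Human HepaRG cultures received test chemicals for 48 h at up to 100 uM.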

Read-out in test [13]: Hypoxia-inducible factor 1-alpha (Homo sapiens) (UniProt Q16665)
The test can be described thus: LTEA_HepaRG_HIF1A: Life Technologies and Expression Analysis (LTEA) Assay for Hypoxia-inducible factor 1 (HIF1A) Trancription factor using HepaRG (AID 2283503). The method, boiled down: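 Differentiated HepaRG cells in serum-free induction medium exposed 48 h, in duplicate, to 8-point half-log series from 100 uM in 0.5% DMSO. HIF1A mRNA measured by TaqMan qRT-PCR, normalized to ACTB/GAPDH/POLR2A, fitted bidirectionally versus DMSO.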

Read-out in test [14]: 3-Hydroxy-3-Methylglutaryl-CoA Synthase 2 (HMGCS2), HMGCS2 (gene 3158)
As to the kind of experiment: LTEA_HepaRG_HMGCS2: Life Technologies and Expression Analysis (LTEA) Assay for 3-Hydroxy-3-Methylglutaryl-CoA Synthase 2 (HMGCS2) using HepaRG (AID 2283504). The method, boiled down:
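Human HepaRG cells in serum-free induction medium were exposed in duplicate for 48 h to 8-point half-log series from 100 uM top in 0.5% DMSO. HMGCS2 mRNA measured by TaqMan qRT-PCR, normalised to ACTB, GAPDH, POLR2A; bidirectional fit versus DMSO.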

Read-out in a further test: HGF (gene 3082)
As to the kind of experiment: LTEA_HepaRG_HGF: Life Technologies and Expression Analysis (LTEA) Assay for Hepatocyte Growth Facto (HGF) using HepaRG (AID 2283505). A digest of the protocol: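 Differentiated HepaRG cells in serum-free induction medium exposed 48 h in duplicate, 8 half-log concentrations from 100 uM in 0.5% DMSO. HGF mRNA by qRT-PCR, normalised to ACTB, GAPDH, POLR2A; bidirectional fitting.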

Read-out in test [15]: Insulin Like Growth Factor 1 (IGF1), IGF1 (gene 3479)
The test can be described thus: LTEA_HepaRG_IGF1: Life Technologies and Expression Analysis (LTEA) Assay for Insulin Like Growth Factor 1 (IGF1) using HepaRG (AID 2283506). A digest of the protocol: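 HepaRG, plated 48 h, then switched to serum-free induction media; test chemical 8-pt half-log from 100 uM (0.5% DMSO), duplicate, 48 h. Lysis in RLT, TaqMan qRT-PCR, norm. ACTB/GAPDH/POLR2A. Bidirectional fit vs DMSO.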

Read-out in test [16]: Intercellular Adhesion Molecule 1 (ICAM1), ICAM1 (gene 3383)
The test can be described thus: LTEA_HepaRG_ICAM1: Life Technologies and Expression Analysis (LTEA) Assay for Intercellular Adhesion Molecule 1 (ICAM1) using HepaRG (AID 2283507). The method, boiled down:
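Differentiated human HepaRG cells in serum-free induction medium exposed 48 h in duplicate to 8 half-log concentrations (top 100 uM, 0.5% DMSO). ICAM1 mRNA quantified by TaqMan qRT-PCR, normalized to ACTB, GAPDH and POLR2A; bidirectional fitting versus DMSO.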

Read-out in test [17]: Insulin-like growth factor-binding protein 1 (IGFBP1), IGFBP1 (gene 3484)
As to the kind of experiment: LTEA_HepaRG_IGFBP1: Life Technologies and Expression Analysis (LTEA) Assay for Insulin-like growth factor-binding protein 1 (IGFBP1) using HepaRG (AID 2283508). A digest of the protocol:
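HepaRG cells, plated 48 h then switched to serum-free induction medium, exposed in duplicate for 48 h to 8-point half-log series from 100 uM in 0.5% DMSO. mRNA measured by qRT-PCR, normalized to ACTB/GAPDH/POLR2A; bidirectional fit versus DMSO.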

Read-out in test [18]: Interleukin 6 (IL6), IL6 (gene 3569)
The test can be described thus: LTEA_HepaRG_IL6: Life Technologies and Expression Analysis (LTEA) Assay for Interleukin 6 (IL6) using HepaRG (AID 2283509). The method, boiled down: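 HepaRG, ~100,000 cells/well, 48 h pre-culture; serum-free induction medium; cmpd 8-pt half-log from 100 uM, 0.5% DMSO, duplicate, 48 h. Lysis in RLT, TaqMan qRT-PCR; gain or loss vs DMSO.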

The source made the active and inactive calls. How the source made its calls: active means hit-call score of the fitted dose curve at least 0.9, where 1 is the maximum; inactive means score below 0.9.

Hypoxia-inducible factor 1-alpha (Homo sapiens), sequence (Q16665 whole entry, looked up): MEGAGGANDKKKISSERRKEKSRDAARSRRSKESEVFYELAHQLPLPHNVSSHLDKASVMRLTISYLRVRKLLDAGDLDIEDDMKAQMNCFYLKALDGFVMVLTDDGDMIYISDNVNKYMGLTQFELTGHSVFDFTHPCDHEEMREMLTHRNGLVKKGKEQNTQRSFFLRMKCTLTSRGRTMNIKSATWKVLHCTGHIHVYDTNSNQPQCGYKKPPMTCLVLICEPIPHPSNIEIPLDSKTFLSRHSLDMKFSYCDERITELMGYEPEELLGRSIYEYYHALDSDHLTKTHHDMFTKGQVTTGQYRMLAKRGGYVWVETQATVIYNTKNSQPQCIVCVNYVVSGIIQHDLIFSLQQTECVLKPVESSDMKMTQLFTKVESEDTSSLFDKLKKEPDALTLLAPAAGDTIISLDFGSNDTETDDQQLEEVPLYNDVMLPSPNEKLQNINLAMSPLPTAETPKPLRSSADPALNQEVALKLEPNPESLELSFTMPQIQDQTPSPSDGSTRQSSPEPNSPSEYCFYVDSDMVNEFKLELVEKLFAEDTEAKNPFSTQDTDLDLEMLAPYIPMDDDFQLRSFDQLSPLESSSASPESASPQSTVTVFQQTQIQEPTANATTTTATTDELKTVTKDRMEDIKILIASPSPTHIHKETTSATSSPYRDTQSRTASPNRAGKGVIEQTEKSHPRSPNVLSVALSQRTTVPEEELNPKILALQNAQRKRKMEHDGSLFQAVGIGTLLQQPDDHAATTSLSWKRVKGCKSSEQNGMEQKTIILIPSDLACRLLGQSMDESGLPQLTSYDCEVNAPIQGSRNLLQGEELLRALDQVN
Cytochrome P450 3A7 (Homo sapiens), sequence (P24462 whole entry, looked up): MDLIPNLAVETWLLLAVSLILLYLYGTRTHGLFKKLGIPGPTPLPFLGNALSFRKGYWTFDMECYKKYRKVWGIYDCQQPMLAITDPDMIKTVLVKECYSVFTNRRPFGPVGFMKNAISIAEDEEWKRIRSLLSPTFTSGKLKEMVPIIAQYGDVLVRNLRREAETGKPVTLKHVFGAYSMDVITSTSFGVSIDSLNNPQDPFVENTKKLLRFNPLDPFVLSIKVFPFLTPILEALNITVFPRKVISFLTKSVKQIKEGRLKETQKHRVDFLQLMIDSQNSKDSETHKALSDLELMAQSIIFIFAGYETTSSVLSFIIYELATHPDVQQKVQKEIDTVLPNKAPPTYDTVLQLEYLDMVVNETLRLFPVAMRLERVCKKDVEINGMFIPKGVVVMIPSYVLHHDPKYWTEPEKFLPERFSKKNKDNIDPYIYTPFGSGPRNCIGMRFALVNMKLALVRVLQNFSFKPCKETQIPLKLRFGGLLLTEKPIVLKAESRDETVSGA

For `COCc1cnc(C2=NC(C)(C(C)C)C(=O)N2)c(C(=O)O)c1` (stereo not given), the molecule was classed as inactive (in [1]; in test [2]; in [3]; with CYP3A5 (gene 1577); in test [4]; in test [5]). Besides, the result in test [6], in test [7], in [8], in test [9], in test [10] and in [11] was inactive. In addition, the molecule was classed as inactive (in test [12]; in [13]; in [14]; with HGF (gene 3082); in [15]; in test [16]). In addition, the molecule was called inactive in test [17] and in [18].
`CNC(=O)Oc1cccc2ccccc12`: the result (in test [1]; in [2]; in test [3]; with CYP3A5 (gene 1577); in [4]; in test [5]) was inactive. The result in [6], in test [7], in test [8], in test [9], in [10] and in test [11] was inactive. For the same molecule, the call (in test [12]; in [13]; in [14]; with HGF (gene 3082); in test [15]; in test [16]) was inactive. Further, the molecule was classed as inactive in test [17] and in test [18].
A word on the AC50: it is the concentration giving half of the maximal activity seen. For `CC(C)N1C(=O)N(c2ccccc2)CSC1=NC(C)(C)C`, the call (in [1]; in test [3]; in the test with CYP3A5 (gene 1577); in test [11]; in test [12]; in test [13]) was inactive. For the same molecule, the call with HGF (gene 3082) was inactive. The AC50 in test [2] was 50 µM (active); in test [4], 44.8 µM (active); in test [5] it was 63.6 µM (active); in test [6] it was 70.4 µM (active); in test [7], 82.3 µM (active); in [8] it was 81.8 µM (active). The AC50 in test [9] was 76.1 µM (active); in [10], 74.7 µM (active); in [14], 75.5 µM (active); in test [15], 59.9 µM (active); in [16], 74.6 µM (active); in [17], 89.1 µM (active). For the same molecule, in test [18], the AC50 was 77.1 µM (active).

The record behind these values is PubChem BioAssay (EPA / NIEHS).
